Measurements from PubChem BioAssay (NCATS).
Records with an inconclusive call do not appear. Active and inactive are the calls of the source. Unless noted, calls follow the shape of the dose curve; as a rule, active = well fitted curve in the direction sought with a large enough effect; inconclusive = small, poorly fitted or top-dose-only effect, or another doubt; inactive = no such curve, though single readings can be large; an effect the other way counts as inactive or inconclusive.

Experiments:
[1] = biological target: Transient receptor potential cation channel subfamily V member 1 (Homo sapiens) (UniProt Q8NER1); experiment: HTS Assay for Compounds that Act as Enhancers of the Vanilloid Receptor 1 (AID 488979); also: 0% is about no effect
Transient receptor potential cation channel subfamily V member 1 (Homo sapiens), sequence (Q8NER1 whole entry, looked up): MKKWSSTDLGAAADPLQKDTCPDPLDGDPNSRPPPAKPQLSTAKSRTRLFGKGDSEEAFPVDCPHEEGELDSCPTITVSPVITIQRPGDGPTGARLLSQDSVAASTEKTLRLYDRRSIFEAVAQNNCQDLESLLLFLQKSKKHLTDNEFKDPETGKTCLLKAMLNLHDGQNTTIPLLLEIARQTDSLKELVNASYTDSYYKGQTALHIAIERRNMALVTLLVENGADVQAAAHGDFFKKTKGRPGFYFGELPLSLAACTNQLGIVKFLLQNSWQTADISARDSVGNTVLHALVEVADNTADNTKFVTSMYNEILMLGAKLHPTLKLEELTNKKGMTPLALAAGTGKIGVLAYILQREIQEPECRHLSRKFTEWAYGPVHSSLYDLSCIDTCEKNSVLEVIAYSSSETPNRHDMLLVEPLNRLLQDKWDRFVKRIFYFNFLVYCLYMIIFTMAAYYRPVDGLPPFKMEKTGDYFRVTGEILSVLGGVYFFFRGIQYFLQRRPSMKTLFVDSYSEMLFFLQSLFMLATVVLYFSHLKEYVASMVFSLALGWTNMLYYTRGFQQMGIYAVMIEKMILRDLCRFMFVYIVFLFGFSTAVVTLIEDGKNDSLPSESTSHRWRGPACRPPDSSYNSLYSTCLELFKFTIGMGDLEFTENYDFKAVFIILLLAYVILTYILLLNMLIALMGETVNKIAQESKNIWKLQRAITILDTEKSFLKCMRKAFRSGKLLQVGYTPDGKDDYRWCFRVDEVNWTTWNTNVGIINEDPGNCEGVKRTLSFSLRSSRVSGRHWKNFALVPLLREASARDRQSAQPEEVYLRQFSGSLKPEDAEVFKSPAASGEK
Procedure, shortened: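 Calcium influx kinetics via Fluo-8 (480/520 nm) in TRPV1-expressing cells, 2000/well cultured overnight at 35.5C. Compound-alone read 3 min (agonist phase), followed by EC20 capsaicin challenge for 2 min (enhancer phase).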

[2] = biological target: D(1A) dopamine receptor (Homo sapiens) (UniProt P21728); experiment: HTS Assay for Allosteric Agonists of the Human D1 Dopamine Receptor: Primary Screen for Agonists (AID 488981); also: 0% is about no effect
D(1A) dopamine receptor (Homo sapiens), sequence (P21728 whole entry, looked up): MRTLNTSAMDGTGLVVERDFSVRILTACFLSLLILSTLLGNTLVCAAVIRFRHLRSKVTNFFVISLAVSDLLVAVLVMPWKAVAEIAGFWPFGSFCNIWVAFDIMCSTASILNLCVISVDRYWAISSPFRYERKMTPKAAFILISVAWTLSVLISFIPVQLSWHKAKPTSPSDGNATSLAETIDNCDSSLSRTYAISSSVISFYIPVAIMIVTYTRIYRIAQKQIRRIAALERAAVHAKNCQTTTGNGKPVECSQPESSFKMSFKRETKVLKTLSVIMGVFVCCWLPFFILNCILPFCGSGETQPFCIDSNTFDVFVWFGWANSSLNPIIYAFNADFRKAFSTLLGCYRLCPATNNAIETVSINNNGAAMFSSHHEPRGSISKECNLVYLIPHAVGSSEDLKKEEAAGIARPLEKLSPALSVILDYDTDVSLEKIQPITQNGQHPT
Procedure, shortened: (§1)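 Calcium flux in an inducible, force-coupled HEK293 Trex D1 line (overnight at 30 C): agonist mode is the 180 s kinetic read after compound; potentiator mode is the following 180 s read after dopamine at EC20.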

[3] = biological target: D(1A) dopamine receptor (Homo sapiens) (UniProt P21728); experiment: HTS Assay for Allosteric Agonists of the Human D1 Dopamine Receptor: Primary Screen for Potentiators (AID 488982); also: 0% is about no effect
Procedure, shortened: as §1

[4] = biological target: D(1A) dopamine receptor (Homo sapiens) (UniProt P21728); experiment: HTS Assay for Allosteric Agonists of the Human D1 Dopamine Receptor: Primary Screen for Antagonists (AID 488983);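 also: calcium flux response to an EC80 dopamine challenge measured with no-wash dye; % is scaled to controls: 0 for no effect and ±100 for the full control effect; nearly all actives have a fitted effect of over 65% in size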
Procedure, shortened: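 Tetracycline-induced HEK293 T-REx D1 line, force-coupled to calcium flux, read with no-wash calcium dye. Compound added after 10 s baseline, read 180 s for agonism, then EC80 dopamine added and read a further 180 s.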

[5] = Validation screen for small molecules that induce genotoxicity in human embryonic kidney (HEK293T) cells expressing luciferase-tagged ELG1 (AID 493106); also: 0% is about no effect
Procedure, shortened: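 HEK293T cells expressing luciferase-tagged ELG1, 2,000 cells/well, exposed to compound 16 hr at 37 °C, 5% CO2. Luciferase read after ONE-Glo, 30 min at room temperature; increased signal indicates genetic stress.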

[6] = biological target: ATPase family AAA domain-containing protein 5 (Homo sapiens) (UniProt Q96QE3); experiment: Validation screen for small molecules that inhibit ELG1-dependent DNA repair in human embryonic kidney (HEK293T) cells expressing luciferase-tagged ELG1 (AID 493107);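 also: cells co-treated with the DNA-damaging agent 5-fluorouridine alongside compound; series mostly up to about 46 µM; % is scaled to controls: 0 for no effect and ±100 for the full control effect; inhibitors lower the ELG1-luciferase luminescence signal; nearly all actives have a fitted effect of over 70% in size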
Procedure, shortened: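 HEK293T cells expressing luciferase-tagged ELG1, 2,000 per well, treated with 5-fluorouridine plus compound for 16 h at 37 C. ONE-Glo luminescence after 30 min at room temperature reports ELG1 reporter level.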

[7] = biological target: Thyrotropin-releasing hormone receptor (Homo sapiens) (UniProt P34981); experiment: qHTS for Small Molecule Agonists and Allosteric Enhancers of Human TRH Receptor: Validation Screen for Agonists (AID 493127;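 active = calcium activation more than 3 SD above the typical response in the agonist read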; also: 0% is about no effect); details: TRH receptor agonist cell assay; at 2 µM; stronger effect = higher value
Thyrotropin-releasing hormone receptor (Homo sapiens), sequence (P34981 whole entry, looked up): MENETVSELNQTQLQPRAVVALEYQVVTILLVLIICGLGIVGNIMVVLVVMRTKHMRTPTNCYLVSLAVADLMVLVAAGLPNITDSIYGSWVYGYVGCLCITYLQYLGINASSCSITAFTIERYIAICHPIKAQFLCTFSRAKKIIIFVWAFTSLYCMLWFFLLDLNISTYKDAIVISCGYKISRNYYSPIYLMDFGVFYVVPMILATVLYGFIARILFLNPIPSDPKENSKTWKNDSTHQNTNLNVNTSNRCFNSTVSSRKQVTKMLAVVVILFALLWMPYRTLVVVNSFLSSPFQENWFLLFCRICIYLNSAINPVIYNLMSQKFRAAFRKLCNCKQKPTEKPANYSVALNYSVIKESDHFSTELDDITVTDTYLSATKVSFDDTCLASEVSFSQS
Procedure, shortened: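 TRHR cells loaded with fluo-8 calcium dye; FDSS kinetic fluorescence (Ex 480/Em 530) read at 1 s/cycle after 23 nL compound addition. Agonist-mode calcium response recorded before the 10 nM TRH (EC20) addition.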

[8] = Nrf2 qHTS screen for inhibitors: Validation (AID 493153; active = well fitted inhibition curve with a large enough effect in the main read-out, with a control signal flat, not every such curve was filed as active); details: Potency: luciferase luminescence; viability change: measured here: cytotoxicity max response
Procedure, shortened: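 A549 cells carrying ARE-firefly luciferase reporter, 5000 cells/well in 5% FBS OPTI-MEM, treated with compound over a concentration series for 18-24 h at 37 C. Luciferase luminescence gave Nrf2 activity; CellTiter-Fluor fluorescence gave viability.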

[9] = qHTS for Inhibitors of Cell Surface uPA Generation: Validation Assay (AID 493164); also: 0% is about no effect
Procedure, shortened: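 RAW 264.7 cells (4000/well) were plated overnight, then exposed for 18 h at 37 C, 5% CO2 to compounds in a 7-point 1:5 titration (2.45 nM–38.3 uM final). Intracellular ATP was read by ATP-Lite luminescence.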

[10] = Validation screen for small molecules that induce DNA re-replication in SW480 colon adenocarcinoma cells (AID 504364); also: 0% is about no effect
Procedure, shortened: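 SW480 cells (250/well) exposed 48 h at 37 C, 5% CO2, then Hoechst-stained 40 min. Nuclear DNA content imaged by fluorescence scanning (405 nm excitation, 500-530 nm emission); re-replication scored as increased nuclei with elevated intensity.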

[11] = biological target: Peptidyl-prolyl cis-trans isomerase NIMA-interacting 1 (Homo sapiens) (UniProt Q13526); experiment: qHTS Validation Assay to Find Inhibitors of Pin1 (AID 504536; active = well fitted inhibition curve with a large enough effect in the polarisation, with a control signal flat, not every such curve was filed as active; the % refers to the polarisation;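 also: 0% = full Pin1 enzyme wells and -100% = no-enzyme wells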)
Peptidyl-prolyl cis-trans isomerase NIMA-interacting 1 (Homo sapiens), sequence (Q13526 whole entry, looked up): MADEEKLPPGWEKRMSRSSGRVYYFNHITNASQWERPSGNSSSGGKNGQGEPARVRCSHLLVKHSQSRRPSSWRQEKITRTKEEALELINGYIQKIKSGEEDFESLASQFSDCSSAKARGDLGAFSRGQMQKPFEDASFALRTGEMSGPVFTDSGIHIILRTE
Procedure, shortened: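 Fluorescence polarization competition: compounds (titration) displace HiFluor-488-labeled Pin1-1b peptide from Pin1 (0.3 uM final) in pH 7.5 HEPES buffer with DTT, 10 min at room temperature; %Activity normalized to no-enzyme wells, curves fitted.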

[12] = biological target: Phosphoglycerate kinase, glycosomal (Trypanosoma brucei brucei) (UniProt P07378); experiment: qHTS Validation Assay to Find Inhibitors of Phosphoglycerate Kinase (AID 504547);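 also: control wells lack PGK and mark full inhibition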
Phosphoglycerate kinase, glycosomal (Trypanosoma brucei brucei), sequence (P07378 whole entry, looked up): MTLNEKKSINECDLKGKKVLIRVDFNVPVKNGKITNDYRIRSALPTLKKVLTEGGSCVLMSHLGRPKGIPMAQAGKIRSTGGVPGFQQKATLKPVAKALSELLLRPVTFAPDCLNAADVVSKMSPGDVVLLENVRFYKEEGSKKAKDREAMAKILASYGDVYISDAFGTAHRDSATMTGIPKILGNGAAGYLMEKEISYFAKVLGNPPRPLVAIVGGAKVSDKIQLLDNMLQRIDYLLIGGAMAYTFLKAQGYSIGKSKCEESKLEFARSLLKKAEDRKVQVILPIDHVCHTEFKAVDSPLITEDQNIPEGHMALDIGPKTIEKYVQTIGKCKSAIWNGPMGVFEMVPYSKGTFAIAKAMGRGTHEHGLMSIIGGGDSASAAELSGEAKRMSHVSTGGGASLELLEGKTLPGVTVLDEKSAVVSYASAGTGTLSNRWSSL
Procedure, shortened: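 Inhibition of the enzyme is judged by a Kinase-Glo Plus luminescent signal following a one-hour incubation at room temperature. Because 1,3-BPG is unstable, it is made in situ by GAPDH at 100nM final; no-PGK wells define the baseline.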

[13] = biological target: phosphoglycerate mutase (Leishmania major) (UniProt Q4Q090); experiment: qHTS Validation Assay to Find Inhibitors of Phosphoglycerate Mutase (AID 504548); details: Potency: inhibition qHTS;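 also: end-point luminescence from Kinase-GloPlus after the PGAM reaction; series mostly up to about 58 µM; % is scaled to controls: 0 for no effect and ±100 for the full control effect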
phosphoglycerate mutase (Leishmania major), sequence (Q4Q090 1-553): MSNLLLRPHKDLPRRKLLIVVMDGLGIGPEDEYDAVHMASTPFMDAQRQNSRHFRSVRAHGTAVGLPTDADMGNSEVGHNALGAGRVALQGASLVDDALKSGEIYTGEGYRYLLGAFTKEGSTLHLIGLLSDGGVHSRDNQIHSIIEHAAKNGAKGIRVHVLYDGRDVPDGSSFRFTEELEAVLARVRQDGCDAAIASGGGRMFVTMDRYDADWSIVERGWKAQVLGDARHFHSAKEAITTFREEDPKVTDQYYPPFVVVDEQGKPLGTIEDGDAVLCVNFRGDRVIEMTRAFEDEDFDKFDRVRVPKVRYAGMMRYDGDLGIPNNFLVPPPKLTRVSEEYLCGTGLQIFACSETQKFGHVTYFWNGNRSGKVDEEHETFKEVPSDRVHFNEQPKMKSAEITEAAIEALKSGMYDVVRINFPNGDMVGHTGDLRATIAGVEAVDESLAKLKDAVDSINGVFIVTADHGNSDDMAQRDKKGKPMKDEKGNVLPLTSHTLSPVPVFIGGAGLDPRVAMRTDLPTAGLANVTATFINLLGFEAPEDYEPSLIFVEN
Procedure, shortened: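 L. major PGAM (1.25nM final) was added to substrate buffer and pinned compound, incubated 45 minutes at room temperature, then Kinase-GloPlus added; luminescence read after 10 minutes. Buffer: 100 mM TEA pH 7.6, 5 mM MgCl2, 0.01% Tween-20.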

[14] = biological target: Ubiquitin carboxyl-terminal hydrolase 1 (Homo sapiens) (UniProt O94782); experiment: Inhibitors of USP1/UAF1: Pilot qHTS (AID 504865); also: nearly all actives have a fitted effect of over 35% in size; also: potency is read from the fitted curve at half-maximal effect
Ubiquitin carboxyl-terminal hydrolase 1 (Homo sapiens), sequence (O94782 whole entry, looked up): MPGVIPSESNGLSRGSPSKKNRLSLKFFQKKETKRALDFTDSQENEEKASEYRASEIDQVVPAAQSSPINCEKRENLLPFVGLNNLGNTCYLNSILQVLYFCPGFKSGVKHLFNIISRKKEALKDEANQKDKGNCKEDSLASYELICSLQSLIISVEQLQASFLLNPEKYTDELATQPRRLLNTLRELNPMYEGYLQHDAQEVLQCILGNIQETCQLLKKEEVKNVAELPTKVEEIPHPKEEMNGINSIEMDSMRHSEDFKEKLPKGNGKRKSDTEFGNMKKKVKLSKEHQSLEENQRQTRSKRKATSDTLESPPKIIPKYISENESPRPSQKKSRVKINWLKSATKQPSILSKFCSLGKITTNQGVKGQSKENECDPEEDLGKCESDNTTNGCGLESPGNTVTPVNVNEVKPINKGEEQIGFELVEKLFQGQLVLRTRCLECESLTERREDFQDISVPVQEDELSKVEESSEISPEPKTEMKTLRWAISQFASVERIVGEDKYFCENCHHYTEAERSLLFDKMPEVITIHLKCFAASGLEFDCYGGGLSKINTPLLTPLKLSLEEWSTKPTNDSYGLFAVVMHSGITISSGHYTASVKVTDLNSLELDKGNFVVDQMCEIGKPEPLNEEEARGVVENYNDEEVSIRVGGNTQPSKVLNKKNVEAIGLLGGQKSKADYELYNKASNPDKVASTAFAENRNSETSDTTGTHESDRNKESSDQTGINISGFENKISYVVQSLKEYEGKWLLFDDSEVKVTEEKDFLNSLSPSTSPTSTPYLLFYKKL
Procedure, shortened: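 Deubiquitinase activity followed as kinetic rhodamine fluorescence release from 150 nM Ub-Rho. 1 nM USP1/UAF1 with compound, after 15 min room-temperature preincubation, in HEPES pH 7.8 buffer containing TCEP, EDTA, BSA and Tween-20.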

[15] = qHTS for Inhibitors of ATXN expression: Validation of Cytotoxic Assay (AID 588349); also: % is scaled to controls: 0 for no effect and ±100 for the full control effect
Procedure, shortened: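 HEK293 cells treated with titrated compound for 72 hr at 37 degrees C; viability read as intracellular ATP by CellTiter Glo luminescence.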

[16] = qHTS for Inhibitors of ATXN expression: Validation (AID 588378); also: series mostly up to about 57 µM; % is scaled to controls: 0 for no effect and ±100 for the full control effect; nearly all actives have a fitted effect of over 75% in size
Procedure, shortened: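 Luciferase luminescence (Bright-Glo) from an ATXN2-FFLuc HEK293 line after 24 h compound exposure at 37 °C, preceded by a CellTiter-Fluor fluorescence viability read. Serial dilutions of a reference ATXN2 inhibitor and a luciferase inhibitor served as controls.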

[17] = biological target: Thyrotropin receptor (Homo sapiens) (UniProt P16473); experiment: qHTS Assay for Antagonists of the Thyroid Stimulating Hormone Receptor (AID 488980); also: series mostly up to about 58 µM; 0% is about no effect
Thyrotropin receptor (Homo sapiens), sequence (P16473 whole entry, looked up): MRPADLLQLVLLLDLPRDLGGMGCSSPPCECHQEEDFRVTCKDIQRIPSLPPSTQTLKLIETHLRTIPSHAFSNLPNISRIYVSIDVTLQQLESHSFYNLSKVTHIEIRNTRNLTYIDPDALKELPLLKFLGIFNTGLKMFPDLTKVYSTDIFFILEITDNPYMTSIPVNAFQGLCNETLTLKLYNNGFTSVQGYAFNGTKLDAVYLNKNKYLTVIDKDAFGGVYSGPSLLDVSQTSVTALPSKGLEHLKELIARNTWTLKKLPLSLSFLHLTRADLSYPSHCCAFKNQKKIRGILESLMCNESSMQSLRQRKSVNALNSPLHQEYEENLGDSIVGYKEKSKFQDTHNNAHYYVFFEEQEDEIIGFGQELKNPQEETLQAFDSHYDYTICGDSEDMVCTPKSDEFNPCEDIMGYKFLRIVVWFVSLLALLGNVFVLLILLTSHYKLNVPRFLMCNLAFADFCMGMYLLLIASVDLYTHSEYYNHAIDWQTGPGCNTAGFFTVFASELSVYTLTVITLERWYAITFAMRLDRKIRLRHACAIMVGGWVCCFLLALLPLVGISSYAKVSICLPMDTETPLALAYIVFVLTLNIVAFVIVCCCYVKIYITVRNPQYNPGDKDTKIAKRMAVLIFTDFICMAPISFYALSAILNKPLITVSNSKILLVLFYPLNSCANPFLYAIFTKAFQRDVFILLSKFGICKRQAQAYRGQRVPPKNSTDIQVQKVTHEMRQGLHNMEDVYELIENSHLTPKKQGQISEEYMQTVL
Procedure, shortened: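 Inhibition of cAMP raised by EC80 TSH (4 nM final) was read by HTRF, with lysate cAMP competing against cAMP-d2 for cryptate antibody after 30 min at room temperature. The cells were transfected HEK293 held in phosphodiesterase inhibitor RO 20-1724 at 70 uM.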

[18] = biological target: Galactokinase (Homo sapiens) (UniProt P51570); experiment: qHTS Validation Assay for Inhibitors of Human Galactokinase (GALK) (AID 493189); also: 0% is about no effect
Galactokinase (Homo sapiens), sequence (P51570 whole entry, looked up): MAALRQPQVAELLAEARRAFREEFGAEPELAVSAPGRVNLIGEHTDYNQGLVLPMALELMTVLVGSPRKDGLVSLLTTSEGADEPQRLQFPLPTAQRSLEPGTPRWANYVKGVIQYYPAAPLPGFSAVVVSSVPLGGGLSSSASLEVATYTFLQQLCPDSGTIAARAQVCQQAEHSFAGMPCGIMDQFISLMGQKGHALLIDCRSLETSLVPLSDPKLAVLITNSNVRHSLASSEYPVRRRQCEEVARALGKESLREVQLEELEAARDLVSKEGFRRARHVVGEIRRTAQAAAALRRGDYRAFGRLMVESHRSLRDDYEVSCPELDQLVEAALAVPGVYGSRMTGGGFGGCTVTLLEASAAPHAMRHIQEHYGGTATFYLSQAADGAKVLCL
Procedure, shortened: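 Inhibition was measured as remaining ATP, detected by luciferase luminescence after a 1 h room-temperature reaction. Final conditions: 5 nM GALK, 100 uM galactose, 35 uM ATP, pH 8.0 HEPES buffer.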

[19] = biological target: ATP-dependent 6-phosphofructokinase (Trypanosoma brucei brucei) (UniProt O15648); experiment: qHTS Assay to Find Inhibitors of T. brucei phosphofructokinase: hit validation (AID 492961);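 also: luminescence reports ADP formed as PFK phosphorylates fructose-6-phosphate with ATP; series mostly up to about 51 µM; % is scaled to controls: 0 for no effect and ±100 for the full control effect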
Procedure, shortened: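 ADP-Glo luminescence read-out of ADP formed by 1.25 nM PFK from 0.1 mM ATP and 0.5 mM F6P (TEA pH 8.0, 45 min, RT). Compounds titrated; activity normalized to no-enzyme and full-enzyme controls.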

N=C(N)SCCN
inactive: outcome [1] | Potency [2] | Potency [3] | Potency [4] | Potency [5] | Potency [6] | activation [7] 0.688% | Potency [8] | outcome [9] | Potency [10] | Potency [11] | Potency [12] | Potency [13] | Potency [14] | Potency [15] | Potency [16]
0.333%: viability change [8]

CCCCCCC/C=C\CCCCCCCCC(=O)O
3.91%: viability change [8]
inactive: outcome [1] | outcome [17] | Potency [2] | Potency [5] | Potency [6] | activation [7] 1.5% | Potency [8] | outcome [9] | Potency [18] | Potency [10] | Potency [12] | Potency [13] | Potency [15] | Potency [16]
active: Potency [14] 39.8 µM

CC(=O)O[C@H]1CC2(C)[C@@H](C[C@@H](O)[C@H]3[C@@]4(C)CC[C@@H](O)[C@@H](C)[C@@H]4CC[C@@]32C)C1=C(CCC=C(C)C)C(=O)O (some centres undefined)
inactive: outcome [1] | Potency [2] | Potency [3] | Potency [4] | Potency [5] | activation [7] 1.06% | Potency [8] | outcome [9] | Potency [18] | Potency [10] | Potency [11] | Potency [13] | Potency [14] | Potency [15] | Potency [16]
-4.76%: viability change [8]

COc1cc(C(O)C(=O)O)ccc1O (centres undefined)
inactive: outcome [1] | Potency [2] | Potency [3] | Potency [4] | Potency [5] | Potency [6] | activation [7] 1.12% | Potency [8] | outcome [9] | Potency [18] | Potency [10] | Potency [11] | Potency [12] | Potency [13] | Potency [15] | Potency [16]
10.2%: viability change [8]

NS(=O)(=O)c1cccc2c1c([N+](=O)[O-])cc1nc(O)c(O)nc12
-15.2%: viability change [8]
inactive: outcome [1] | Potency [2] | Potency [3] | Potency [4] | Potency [5] | Potency [6] | activation [7] 0.875% | Potency [8] | outcome [9] | Potency [18] | Potency [10] | Potency [12] | Potency [13] | Potency [16]

Cc1cc2c(cc1Cl)N(C(=O)Nc1ccnc3ccccc13)CC2
inactive: outcome [1] | Potency [2] | Potency [3] | Potency [4] | Potency [5] | Potency [6] | activation [7] 1.44% | Potency [8] | outcome [9] | Potency [18] | Potency [10] | Potency [11] | Potency [12] | Potency [13] | Potency [15] | Potency [16]
1.57%: viability change [8]

COC(=O)C1=C(C)NC(C)=C([N+](=O)[O-])C1c1ccccc1C(F)(F)F (centres undefined)
-10.2%: viability change [8]
inactive: outcome [1] | Potency [2] | Potency [3] | Potency [4] | Potency [6] | activation [7] -3.94% | Potency [8] | outcome [9] | Potency [18] | Potency [10] | Potency [11] | Potency [12] | Potency [13] | Potency [15] | Potency [16]

NC(Cc1cccc(-c2ccccc2CP(=O)(O)O)c1)C(=O)O (centres undefined)
inactive: outcome [1] | outcome [17] | Potency [2] | Potency [5] | Potency [6] | activation [7] 1.31% | Potency [8] | Potency [18] | Potency [10] | Potency [11] | Potency [13] | Potency [14] | Potency [15] | Potency [16]
0.913%: viability change [8]

CN1C2CCC1CC(OC(c1ccccc1)c1ccccc1)C2 (centres undefined)
inactive: outcome [19]

CC(O)C(O)[C@H]1CNc2nc(N)[nH]c(=O)c2N1 (some centres undefined)
inactive: outcome [19]

c1ccc(C(NCCNC(c2ccccc2)c2ccccc2)c2ccccc2)cc1
inactive: Potency [2] | Potency [3] | Potency [5] | Potency [6] | outcome [9] | Potency [11] | Potency [12] | Potency [13]
